Assay outcomes from PubChem BioAssay.
aDG glyco up = increases alpha dystroglycan glycosylation; 360,000 compounds, 0.22% hits; activation, % at 10 µM; Pro5-aDG cells, alpha-DG glycosylation AlphaScreen (IIH6); 0% Pro5, 100% B10-LARGE cell signal; AID 624168;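 active = activation of at least 8% versus controls, or a plate z-score of at least 8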;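 also: Pro5 are CHO cells carrying HIG-tagged alpha-DG that lacks glycosylation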
H9c2 protect = modulators protecting cardiomyocytes from myocardial damage. H9c2 cardiomyocytes, H2O2 injury protection, ATPLite, 2 h. protection from H2O2 cell death, % at 20 µM. 360,000 compounds, 0.63% hits. AID 588492;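 active = compounds giving at least 50% protection of heart cells from peroxide-induced death in the single-dose screen, raw or plate-pattern-corrected value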;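 also: 0% = DMSO wells with peroxide and 100% = DMSO wells without peroxide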
SUMO Mot1 rescue = inhibitors of SUMOylation pathway: yeast Mot1-301 growth rescue; AID 2716; growth rescue, % at 18.8 µM; 320,000 compounds, 1% hits; S. cerevisiae Mot1-301 growth rescue, ATP luminescence, 38.5C; percent above DMSO median, 100 means doubled;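 active = every valid replicate shows activation above 250% relative to neutral control wells; inactive = the rest, any valid replicate at or below 250%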;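 also: OY570 slx delta 5 strain wells were the positive control but not used for scaling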
MPTP inh = permeability transition pore inhibition; isolated mouse mitochondria, Ca2+ swelling absorbance, 30 min; inhibition, % at 10 µM; 360,000 compounds, 1.4% hits;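 active = inhibition of 50% or more, scaled per plate between neutral and stimulator controls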;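 also: 0% = DMSO wells given calcium and 100% = 1 mM EGTA wells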
FAS TE block = FAS thioesterase (human) inhibition; recombinant FAS-TE, OMFH fluorogenic substrate, fluorescence endpoint; inhibition, % at 15 µM; 360,000 compounds, 0.67% hits; AID 602261;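 active = compounds whose normalised, plate-corrected inhibition of enzyme fluorescence in the single-dose primary screen is 50% or more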;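 also: 0% = DMSO with enzyme and 100% = substrate without enzyme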
CR mimetic SO = caloric restriction mimetics inhibiting age-related superoxide in yeast. 330,000 compounds, 0.18% hits. S. cerevisiae aged cells, superoxide DHE fluorescence; stronger effect = lower value. superoxide response (% of plate mean), % at 10 µM;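 active = superoxide response under a set limit, about three screen SD below normal, cut at about 65% in these data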;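 also: yeast aged for seven days with compound at 30 °C before DHE staining; 100% = average MFI of all compound-treated wells on the plate with controls excluded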
FAS-TE inh conf = confirmation of human fatty acid synthase thioesterase inhibitors. AID 624325. 2,300 compounds, 45% hits. shares compounds with FAS TE block. inhibition, % at 15 µM. recombinant FAS-TE, OMFH fluorogenic substrate, fluorescence;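 active = compounds inhibiting the enzyme by at least 50% at 15 µM in any one of the replicates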;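 also: 0% = enzyme with DMSO only and 100% = wells lacking enzyme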
Active calls of the source: *; . = no result shown. Most compounds without a hit are left out; they make up all but 3.8% or so of the library.

SMILES	aDG glyco up	H9c2 protect	SUMO Mot1 rescue	MPTP inh	FAS TE block	CR mimetic SO	FAS-TE inh conf
CC(C)c1ccc(S(=O)(=O)NC2CCS(=O)(=O)C2)cc1 (stereo not given)	0	-2	-9	-1	-3	119	.
CCOc1cc(N2CCOCC2)c(OCC)cc1NC(=O)c1ccc(OC)cc1	0	11	286	1	1	87	.
CN(CC(=O)Nc1ccc(S(=O)(=O)N(C)C)cc1)Cc1ccc(C(F)(F)F)cc1	0	-15	8	2	53*	98	40
Cc1ccc(S(=O)(=O)/N=C(\Sc2ccccc2)c2ccccc2)cc1	0	24	-5	11	63*	91	51*
Cc1ccccc1NC1=C(Cl)C(=O)OC1OC(=O)c1ccco1 (stereo not given)	1	6	10	1	74*	100	87*
CCn1c2ccccc2c2cc(NC(=O)COC(=O)c3cc(OC)c(OC)cc3OC)ccc21	0	22	14	0	64*	99	30
COC(=O)c1sccc1N/N=C/c1cccc(OC)c1O	0	-3	-5	1	0	92	.
O=C(COc1ccc([N+](=O)[O-])cc1)N/N=C/c1cc([N+](=O)[O-])ccc1N1CCOCC1	0	11	.	0	19	97	.
CC(C)Cn1c(N)c(C(=O)COC(=O)c2cc3ccccc3cc2O)c(=O)n(C)c1=O	2	-11	-14	0	82*	115	2
Cc1cc2c(OCC(O)CNC(C)(C)C)cccc2[nH]1 (stereo not given)	0	-2	0	-1	-5	129	.
CSCCC(NC(=O)c1ccc(Cl)c([N+](=O)[O-])c1)C(=O)N1CCN(C/C=C/c2ccccc2)CC1 (stereo not given)	0	2	74	0	58*	113	59*
OC(c1ccc(F)c(F)c1)c1nc(-c2ccncc2)cs1 (stereo not given)	1	-17	.	5	-2	.	.
C/C(=N/NC(=O)c1nnn(-c2nonc2N)c1CSc1ccc(C)cc1)c1ccncc1	0	0	.	0	-13	.	.
Cc1c(Br)c([N+](=O)[O-])nn1CC(=O)Nc1ccc(C(C)C)cc1	0	-5	29	13	73*	115	59*
COc1ccc(NC(=S)NNC(=O)Cn2nc([N+](=O)[O-])cc2C)cc1	0	0	18	-3	-6	120	.
O=C(CCCN1CCN(c2ccccc2)CC1)c1ccc(F)cc1	0	0	.	-1	-1	.	.
O=C(N/N=C/c1ccc(-c2cccc([N+](=O)[O-])c2)o1)c1ccccc1O	1	35	-5	7	4	111	.
Cc1ccc(S(=O)(=O)N2[C@H](c3ccccc3)CC(=O)[C@@H]3CN(S(=O)(=O)c4ccccc4)[C@H](c4ccccc4)C[C@@H]32)cc1	0	2	.	0	83*	.	28
Oc1ccc(Nc2nc(-c3ccc4ccccc4c3)cs2)cc1	-1	-9	12	3	26	81	.
Cc1cc(S(=O)(=O)c2ccc(Cl)cc2)nc(S(=O)(=O)c2ccc(Cl)cc2)c1C#N	-1	-12	.	-2	69*	.	72*
Cc1ccc(CNC(=O)C(C(=O)NCc2ccc(C)o2)c2ncc(C(F)(F)F)cc2Cl)o1	0	2	.	-1	62*	88	7
CC[C@]12c3[nH]c4ccccc4c3CCN1C(=O)C(CC(=O)NCCC1=CCCCC1)C[C@@H]2C(=O)N1CCN(C(=O)c2ccco2)CC1 (stereo not given in full)	0	0	-5	1	13	106	.
CCOc1ccccc1CN1CCN(CC2CC2)CC1CCO (stereo not given)	0	1	-5	5	-4	100	.
COc1cccc(-n2c(CN3CCN(c4cccc(C)c4)C(C)C3)nc3ccc([N+](=O)[O-])cc3c2=O)c1 (stereo not given)	0	5	5	3	80*	90	20
CCN(c1ccccc1)S(=O)(=O)c1cccc(C(=O)OCc2nc3sc(C)c(C)c3c(=O)[nH]2)c1	0	6	5	6	52*	91	-1
O=C(Cn1nc2ccccc2n1)N/N=C/c1cc(Cl)cc([N+](=O)[O-])c1O	0	28	.	-2	61*	.	52*
CN(C)S(=O)(=O)c1cccc(NC(=O)CNCC2CCCCC2)c1	0	-3	40	0	-6	102	.
